Among the data in PubChem BioAssay (NCATS) are outcome values, retold here.

Results filed as inconclusive are left out. Active and inactive are the calls of the source. Calls come from the whole dose curve; as a rule, active = well fitted curve in either direction with a large enough effect (not every such curve was filed as active); inconclusive = small, poorly fitted or top-dose-only effect, or another doubt; inactive = flat fitted curve, though single readings scatter.

The nature of this assay: AP1 Signaling Pathway (AID 357).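 Note: ME-180 reporter cells stimulated with EGF at its EC50 level.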 The following applies: ME-180 (cervical carcinoma) AP-1-bla reporter, EGF-induced, beta-lactamase ratio, 5 h; series mostly up to 17.2 µM. In a few lines: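 Beta-lactamase reporter under AP-1 response element, ME-180 background. Stimulus: EC50 EGF. Compound exposure 5 h, 37 °C. Detection: CCF4, 2.5 h RT, 460/530 nm. Values: AC50 from titration.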
For `CCn1cc(C(=O)O)c(=O)c2ccc(C)nc21`, the result was inactive. On to `C=C1CC[C@@]2(O)[C@H]3Cc4ccc(O)c5c4[C@@]2(CCN3CC2CC2)[C@H]1O5`, for which the result was inactive. Next, `NN=C(N)N`: “inactive”; `O=[N+]([O-])c1cc([As](=O)(O)O)ccc1O`: “inactive”. With `CN1C[C@H](CNC(=O)OCc2ccccc2)C[C@@H]2c3cccc4c3c(cn4C)C[C@H]21` the entry was “inactive”; with `COc1ccccc1N1CCNCC1`, “inactive”. With `Nc1ccncc1` the entry was “inactive”; with `CC[C@@H](CO)NC(=O)[C@@H]1C=C2c3cccc4c3c(cn4C)C[C@H]2N(C)C1`, “inactive”. Turning to `NCC1(CC(=O)O)CCCCC1`, the outcome was inactive. With `CNCC(O)c1ccc(O)cc1` (configuration not stated) the entry was “inactive”. Next, `CCCN1CCC[C@@H]2Cc3nc(N)ncc3C[C@H]21`: “inactive”. Next, `Clc1ccc(COC(Cn2ccnc2)c2ccc(Cl)cc2Cl)cc1` (configuration not stated): “inactive”. For `N#CC(C#N)=Cc1ccc(O)c(O)c1`, the result was inactive.

With `c1ccc(C2CC2)c(OCC2=NCCN2)c1`, the result was inactive. Next, `O=C1CC[C@@]2(O)[C@H]3Cc4ccc(O)c5c4[C@@]2(CCN3CC2CC2)[C@H]1O5`: “inactive”; `Cc1ccc(S(=O)(=O)N[C@@H](CCCCN)C(=O)CCl)cc1`: “inactive”. With `Clc1cccc(N2CCNCC2)c1` the entry was “inactive”; with `Cc1cccc(C)c1NC1=NCCCS1`, “inactive”; with `N[C@@H]1C[C@H]1c1ccccc1`, “inactive”. Consider `CCCN1CCC[C@@H]2Cc3[nH]ncc3C[C@H]21`, for which the result was inactive.

For `Cc1ncc(CNC(=O)N(CCCl)N=O)c(N)n1`, the outcome was inactive. Next, `O=c1[nH]c2ccccc2n1CCCN1CCC(n2c(=O)[nH]c3cc(Cl)ccc32)CC1`: “inactive”.
